Data as given in PubChem BioAssay (Tox21).
Values without a mark were called inactive. Records with an inconclusive call do not appear. A call without a number means that no potency is given here. The source made the active and inactive calls. Unless noted, calls follow the shape of the dose curve; as a rule, active = well fitted curve in the direction sought with a large enough effect in the repeat runs; inconclusive = weak or mixed curves; inactive = no such curve, though single readings can be large; an effect the other way counts as inactive or inconclusive.

Tests used:
[1] = qHTS assay to identify small molecule agonists of the sonic hedgehog signaling (Shh) pathway (AID 1259368; calls by dose curve;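 also: NIH/3T3-derived 3T3Gli1-Luc cells carrying a stable Gli1-driven firefly luciferase reporter; series mostly up to about 92 µM; nearly all actives have a fitted effect of over 15% in size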)
Outline: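 3T3Gli1-Luc (NIH/3T3 clone, stable Gli1-Luc); 4 hr pre-incubation, then cpd in DMSO 24 hr, 37 C/5% CO2; luciferase reagent 30 min RT; luminescence.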

[2] = qHTS assay to identify small molecule antagonists of the sonic hedgehog signaling (Shh) pathway (AID 1259369; calls by dose curve; also: nearly all actives have a fitted effect of over 45% in size; also: potency is read from the fitted curve at half-maximal effect)
Outline: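 3T3Gli1-Luc, conditioned-medium-stimulated, 24hr cpd, 37C/5% CO2; Gli1-driven firefly Luc luminescence after 30min RT with luciferase reagent. Cells plated 4hr before cpd.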

[3] = qHTS assay to identify small molecule agonists of the androgen receptor (AR) signaling pathway in the presence of an antagonist - cell viability counter screen (AID 1259379);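 also: MDA-kb2 human breast cancer cells carrying an MMTV luciferase reporter; series mostly up to about 92 µM; nearly all actives have a fitted effect of over 25% in size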
Outline: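 Cells: MDA-kb2 (MMTV-luc, AR and GR elements), 3,000/well, 5 hr settle. Added: nilutamide 3.0uM final, then compounds (15 conc.). Incubation: 16 hr, 37C, no CO2. Read-out: CellTiter-Fluor, 1 hr, fluorescence.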

[4] = qHTS assay to identify small molecule agonists of the estrogen receptor beta (ER-beta) signaling pathway - cell viability counter screen (AID 1259380); also: nearly all actives have a fitted effect of over 30% in size; also: potency is read from the fitted curve at half-maximal effect
Outline: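 HEK293T ER-beta-UAS-bla; 2% CS-FBS; 6 hr pre-plate, 16 hr cpd at 37C/5% CO2; LiveBLAzer read first, then CellTiter-Glo 30 min RT, luminescence.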

[5] = qHTS assay to identify small molecule antagonists of the estrogen receptor beta (ER-beta) signaling pathway - cell viability counter screen (AID 1259382);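 also: HEK293T cells carrying ER-beta-UAS-bla reporter stimulated with estradiol; series mostly up to about 92 µM; nearly all actives have a fitted effect of over 55% in size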
Outline: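 Cells: ER-beta-UAS-bla HEK293T, 2,000/well, 2% CS-FBS, 6 hr settle. Cpd + E2 (1nM final), 16 hr, 37C/5% CO2. Bla FRET substrate 2 hr RT, then CellTiter-Glo 30 min RT, luminescence.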

[6] = qHTS assay to identify small molecule agonists or antagonists of the thyroid stimulating hormone receptor (TSHR) signaling pathway - wild type cell line counter screen (AID 1259384; calls by dose curve)
Outline: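 Counter screen in untransfected Hek293: compounds (15-point titration, triplicate) plus phosphodiesterase inhibitor Ro20-1724 added after 18 h plating; 30 min RT. Intracellular cAMP via competitive d2/cryptate immunoassay, 1 h incubation.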

[7] = target: Thyrotropin receptor (Homo sapiens) (UniProt P16473); assay: qHTS assay to identify small molecule antagonists of the thyroid stimulating hormone receptor (TSHR) signaling pathway (AID 1259385; calls by dose curve; also: nearly all actives have a fitted effect of over 20% in size; also: potency is read from the fitted curve at half-maximal effect)
Chain of Thyrotropin receptor (Homo sapiens) (P16473 whole entry, looked up): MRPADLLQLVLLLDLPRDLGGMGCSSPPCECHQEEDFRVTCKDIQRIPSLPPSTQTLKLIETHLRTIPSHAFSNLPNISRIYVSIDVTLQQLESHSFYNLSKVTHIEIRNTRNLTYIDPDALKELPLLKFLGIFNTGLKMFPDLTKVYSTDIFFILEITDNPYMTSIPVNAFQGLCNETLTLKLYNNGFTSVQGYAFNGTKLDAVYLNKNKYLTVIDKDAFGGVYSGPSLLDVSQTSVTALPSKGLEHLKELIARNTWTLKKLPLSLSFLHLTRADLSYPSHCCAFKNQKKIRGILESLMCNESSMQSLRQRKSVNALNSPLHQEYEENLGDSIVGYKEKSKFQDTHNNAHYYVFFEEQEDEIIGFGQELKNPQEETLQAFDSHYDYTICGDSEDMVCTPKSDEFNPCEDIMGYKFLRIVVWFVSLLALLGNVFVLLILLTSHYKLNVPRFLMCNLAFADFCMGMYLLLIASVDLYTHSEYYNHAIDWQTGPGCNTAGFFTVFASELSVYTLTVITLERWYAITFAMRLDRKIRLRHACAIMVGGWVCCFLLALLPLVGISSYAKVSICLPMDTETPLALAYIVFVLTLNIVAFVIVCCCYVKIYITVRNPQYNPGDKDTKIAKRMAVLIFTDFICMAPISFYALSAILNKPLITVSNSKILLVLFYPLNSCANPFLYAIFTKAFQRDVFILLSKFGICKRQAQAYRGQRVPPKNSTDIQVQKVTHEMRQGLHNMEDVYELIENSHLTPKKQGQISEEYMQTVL
Outline: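 Antagonist mode: compound-treated TSHR-expressing HEK293 cells were stimulated with 1.5 ng/mL TSH (final) in presence of Ro20-1724 for 30 min at RT. HTRF cAMP detection after 1 h; each compound tested at 15 concentrations, triplicate.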

[8] = qHTS assay to identify small molecule agonists of the estrogen receptor alpha (ER-alpha) signaling pathway in the presence of an antagonist - cell viability counter screen (AID 1259386);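 also: cells exposed to compounds for 22 h at 37 °C before the viability read; nearly all actives have a fitted effect of over 30% in size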; also: potency is read from the fitted curve at half-maximal effect
Outline: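 VM7Luc4E2, stripped-serum pre-culture 5 d; 24hr plating; +ICI-182,780 10.0nM final; cpds 15 conc, 22hr, 37C/5% CO2; CellTiter-Fluor added at 21hr, fluorescence 1hr later.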

[9] = target: Progesterone receptor (Homo sapiens) (UniProt P06401); assay: qHTS assay to identify small molecule antagonists of the progesterone receptor (PR) signaling pathway (AID 1346795; active = well fitted inhibition curve with a large enough effect in the signal ratio in the repeat runs, not every such curve was filed as active; the % refers to the signal ratio)
Chain of Progesterone receptor (Homo sapiens) (P06401 whole entry, looked up): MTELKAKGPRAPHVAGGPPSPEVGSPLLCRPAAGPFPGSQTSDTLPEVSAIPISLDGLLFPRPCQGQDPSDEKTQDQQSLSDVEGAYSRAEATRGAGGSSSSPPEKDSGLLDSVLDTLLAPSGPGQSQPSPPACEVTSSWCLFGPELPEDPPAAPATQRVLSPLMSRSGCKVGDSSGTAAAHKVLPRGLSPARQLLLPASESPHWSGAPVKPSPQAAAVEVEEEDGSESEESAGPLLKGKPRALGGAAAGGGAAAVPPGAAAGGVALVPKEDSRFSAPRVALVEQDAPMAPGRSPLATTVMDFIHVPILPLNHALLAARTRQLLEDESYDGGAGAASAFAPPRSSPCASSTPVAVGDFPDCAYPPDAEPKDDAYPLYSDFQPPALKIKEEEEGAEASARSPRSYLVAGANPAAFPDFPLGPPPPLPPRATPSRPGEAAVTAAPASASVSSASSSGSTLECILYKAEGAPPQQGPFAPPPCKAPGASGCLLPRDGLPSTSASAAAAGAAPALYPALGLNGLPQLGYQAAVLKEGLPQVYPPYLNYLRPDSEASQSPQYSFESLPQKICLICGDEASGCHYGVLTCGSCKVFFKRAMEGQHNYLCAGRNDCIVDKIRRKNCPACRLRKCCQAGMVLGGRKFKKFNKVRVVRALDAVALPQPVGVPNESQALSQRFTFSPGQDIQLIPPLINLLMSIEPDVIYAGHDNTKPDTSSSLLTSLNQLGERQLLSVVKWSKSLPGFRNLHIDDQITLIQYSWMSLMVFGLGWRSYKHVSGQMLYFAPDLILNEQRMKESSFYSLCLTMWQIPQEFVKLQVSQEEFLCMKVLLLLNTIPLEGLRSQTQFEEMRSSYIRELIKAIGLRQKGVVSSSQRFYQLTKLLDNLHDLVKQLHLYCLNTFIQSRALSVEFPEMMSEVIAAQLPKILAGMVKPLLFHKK
Outline: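 PR-UAS-bla HEK293T cells with beta-lactamase reporter under UAS control, in 2% charcoal-stripped FBS, treated with compounds plus 1 nM promegestone (R5020, final) for 16 hr at 37C. Read-out: FRET beta-lactamase substrate fluorescence after 2 hr at room temperature.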

[10] = qHTS assay to identify small molecule antagonists of the progesterone receptor (PR) signaling pathway - cell viability counter screen (AID 1346798); also: series mostly up to about 92 µM; nearly all actives have a fitted effect of over 50% in size
Outline: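 PR-UAS-bla HEK293T cells, 3,000/well in 2% charcoal-stripped FBS medium, dosed with compounds plus R5020 agonist and incubated 16 h at 37C. Viability then measured in the same wells by CellTiter-Glo luminescence after 30 min at RT.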

[11] = qHTS assay to identify small molecule agonists of the progesterone receptor (PR) signaling pathway - cell viability counter screen (AID 1346799; calls by dose curve; also: nearly all actives have a fitted effect of over 45% in size)
Outline: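 Counter screen in the PR-UAS-bla HEK293T wells (2% charcoal-stripped FBS, 16 h compound exposure at 37 C) after the bla read. CellTiter-Glo added, 30 min at room temperature, luminescence read as cell viability.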

[12] = qHTS assay to identify small molecule antagonists of the TGF-beta/Smad signaling pathway - cell viability counter screen (AID 1346824); also: nearly all actives have a fitted effect of over 50% in size
Outline: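 Cytotoxicity counter-screen run in the same wells as the beta-lactamase Smad reporter read: CellTiter-Glo luminescence after 30 min at room temperature. HEK 293T SBE-bla cells had 5 hr compound exposure at 37 C with TGF-beta1 (0.25 ng/mL stock).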

[13] = qHTS assay to identify small molecule agonists of the TGF-beta/Smad signaling pathway - cell viability counter screen (AID 1346829); also: top concentration of the series differs between compounds; nearly all actives have a fitted effect of over 45% in size
Outline: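 Luminescence from CellTiter-Glo, read after a 30 min room-temperature incubation, gives cell viability of SBE-bla HEK 293T cells treated 5 hr with compounds at 37 C.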

[14] = qHTS assay to identify small molecule agonists of the TGF-beta/Smad signaling pathway (AID 1346859; active = well fitted activation curve with a large enough effect in the signal ratio in the repeat runs, not every such curve was filed as active; the % refers to the signal ratio; also: series mostly up to about 77 µM)
Outline: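 SBE-bla HEK293T cells plated overnight, then compound exposure for 5 h at 37 C. Beta-lactamase reporter read with LiveBLAzer B/G FRET substrate after 2 h at room temperature, fluorescence at 405 nm excitation, 460/530 nm emission.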

[15] = target: Thyrotropin-releasing hormone receptor (Homo sapiens) (UniProt P34981); assay: qHTS assay to identify small molecule antagonists of the thyrotropin-releasing hormone receptor (TRHR) signaling pathway (AID 1346877; active = well fitted inhibition curve with a large enough effect in the repeat runs, not every such curve was filed as active; also: series mostly up to about 51 µM)
Chain of Thyrotropin-releasing hormone receptor (Homo sapiens) (P34981 whole entry, looked up): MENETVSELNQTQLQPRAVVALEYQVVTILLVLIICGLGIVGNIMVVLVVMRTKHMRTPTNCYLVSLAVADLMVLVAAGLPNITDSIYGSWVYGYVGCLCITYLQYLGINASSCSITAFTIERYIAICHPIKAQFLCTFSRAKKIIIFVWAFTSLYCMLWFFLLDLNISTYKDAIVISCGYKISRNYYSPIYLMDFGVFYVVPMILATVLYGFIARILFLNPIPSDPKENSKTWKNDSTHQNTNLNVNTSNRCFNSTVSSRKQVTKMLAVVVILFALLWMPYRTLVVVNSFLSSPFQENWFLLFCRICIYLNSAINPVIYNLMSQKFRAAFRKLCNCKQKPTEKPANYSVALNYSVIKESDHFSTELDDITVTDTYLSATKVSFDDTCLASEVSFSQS
Outline: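 Intracellular calcium fluorescence, read kinetically every second over 3 min, reports TRH-evoked signalling in HEK293 cells carrying TRHR. Test compounds were added 5 min ahead of a 1 nM TRH challenge.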

[16] = target: Progesterone receptor (Homo sapiens) (UniProt P06401); assay: qHTS assay to identify small molecule agonists of the progesterone receptor (PR) signaling pathway (AID 1346784; calls by dose curve; also: nearly all actives have a fitted effect of over 30% in size)
Outline: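 PR-UAS-bla HEK 293T cells (beta-lactamase reporter under UAS) in 2% charcoal-stripped FBS, dosed with 23 nL compound after 6 hr, incubated 16hr at 37C. LiveBLAzer B/G FRET substrate added, fluorescence read after 2 hours.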

[17] = target: Estrogen receptor (Homo sapiens) (UniProt P03372); assay: qHTS assay to identify small molecule agonists of the estrogen receptor alpha (ER-alpha) signaling pathway in the presence of an antagonist (AID 1259383; calls by dose curve; also: top concentration of the series differs between compounds; nearly all actives have a fitted effect of over 15% in size)
Chain of Estrogen receptor (Homo sapiens) (P03372 whole entry, looked up): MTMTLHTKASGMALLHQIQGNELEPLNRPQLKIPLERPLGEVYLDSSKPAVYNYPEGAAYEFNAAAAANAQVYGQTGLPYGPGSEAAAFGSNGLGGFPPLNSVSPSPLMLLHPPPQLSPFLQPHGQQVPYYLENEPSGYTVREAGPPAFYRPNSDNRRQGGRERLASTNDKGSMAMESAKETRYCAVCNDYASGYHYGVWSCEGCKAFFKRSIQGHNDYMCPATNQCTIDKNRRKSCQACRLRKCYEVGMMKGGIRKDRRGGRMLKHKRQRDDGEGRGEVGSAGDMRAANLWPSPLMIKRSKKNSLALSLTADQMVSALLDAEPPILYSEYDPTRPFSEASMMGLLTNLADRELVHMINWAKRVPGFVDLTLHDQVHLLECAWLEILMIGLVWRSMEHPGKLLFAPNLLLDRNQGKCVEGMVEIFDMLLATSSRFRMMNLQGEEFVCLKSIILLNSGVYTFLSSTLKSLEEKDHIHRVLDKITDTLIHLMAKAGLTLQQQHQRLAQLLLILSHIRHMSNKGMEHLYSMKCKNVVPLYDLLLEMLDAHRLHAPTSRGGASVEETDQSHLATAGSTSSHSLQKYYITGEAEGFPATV
Outline: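 VM7Luc4E2, endog. ER-alpha + 4×ERE-luc; charcoal-stripped FBS, phenol red-free, 5 d; 24hr plating; +10.0nM ICI-182,780 (final); cpds 15 conc, 22hr, 37C/5% CO2; ONE-Glo luminescence.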

| SMILES | Potency [1] | Potency [2] | Potency [3] | Potency [4] | outcome [5] | outcome [6] | Potency [7] | Potency [8] | Potency [9] | Potency [10] | Potency [11] | outcome [12] | outcome [13] | outcome [14] | outcome [15] | Potency [16] | Potency [17] |
| --- | --- | --- | --- | --- | --- | --- | --- | --- | --- | --- | --- | --- | --- | --- | --- | --- | --- |
| CCNCCO | inactive | inactive | inactive | inactive | inactive | inactive | inactive | inactive | inactive | inactive | inactive | inactive | inactive | inactive | inactive | – | – |
| CC1(C)C(=O)N(Cl)C(=O)N1Br | inactive | inactive | inactive | inactive | inactive | – | – | inactive | inactive | inactive | inactive | inactive | – | inactive | inactive | – | – |
| CCCCNc1cc(C(=O)O)cc(S(N)(=O)=O)c1Oc1ccccc1 | inactive | inactive | inactive | – | inactive | inactive | inactive | inactive | inactive | inactive | inactive | inactive | inactive | inactive | inactive | inactive | – |
| O=C(O)[C@@H]1CSCN1 | inactive | inactive | inactive | inactive | inactive | inactive | inactive | inactive | inactive | inactive | inactive | inactive | inactive | inactive | – | inactive | – |
| OCc1ccccc1O | inactive | inactive | inactive | inactive | – | inactive | inactive | inactive | inactive | – | inactive | inactive | inactive | inactive | inactive | inactive | – |
| CCOc1ccc2nc(N)sc2c1 | inactive | inactive | inactive | – | inactive | inactive | inactive | inactive | – | inactive | inactive | inactive | inactive | inactive | inactive | – | inactive |
| CC1CN(c2ccccc2)NC1=O (configuration not stated) | inactive | inactive | inactive | – | inactive | inactive | inactive | inactive | – | inactive | inactive | inactive | inactive | inactive | inactive | – | – |
| C=CC1CO1 (configuration not stated) | inactive | inactive | – | – | inactive | inactive | inactive | inactive | – | inactive | inactive | inactive | – | inactive | inactive | inactive | – |
| CCCN(CCC)C(=O)C(CCC(=O)O)NC(=O)c1ccccc1 (configuration not stated) | inactive | inactive | inactive | inactive | inactive | – | – | inactive | – | inactive | inactive | inactive | inactive | inactive | inactive | inactive | – |
| CCN(CC)C(=O)N(CC)CC | inactive | inactive | inactive | inactive | inactive | – | – | inactive | – | – | inactive | inactive | inactive | inactive | – | inactive | – |
| COc1ccc2nc(NC(=O)Nc3ccccc3)sc2c1 | inactive | inactive | – | 10.6 µM (active) | – | inactive | inactive | inactive | – | inactive | inactive | inactive | inactive | inactive | inactive | inactive | – |
| CC(C)(CO)[C@@H](O)C(=O)NCCC(=O)O | inactive | inactive | – | inactive | inactive | inactive | inactive | inactive | – | – | – | inactive | inactive | inactive | inactive | – | inactive |
| CCN(O)CC | inactive | 11.9 µM (active) | inactive | inactive | inactive | – | – | inactive | – | inactive | inactive | inactive | inactive | inactive | – | inactive | – |
| Clc1cccc(-c2cc(Cl)cc(Cl)c2)c1 | inactive | inactive | inactive | – | inactive | inactive | 52.5 µM (active) | inactive | – | inactive | – | inactive | inactive | inactive | inactive | – | inactive |
| CC1=NN(c2cc(Cl)c(S(=O)(=O)O)cc2Cl)C(=O)C1N=Nc1ccc(S(=O)(=O)O)cc1 (configuration not stated) | inactive | inactive | – | inactive | – | inactive | inactive | 61.1 µM (active) | – | inactive | inactive | inactive | inactive | inactive | inactive | inactive | – |
| C1CCOC1 | inactive | inactive | inactive | inactive | inactive | inactive | inactive | inactive | inactive | inactive | inactive | inactive | inactive | inactive | inactive | inactive | – |
| O=Cc1ccc(F)c(Br)c1 | inactive | inactive | – | – | inactive | inactive | inactive | inactive | inactive | – | inactive | inactive | inactive | inactive | inactive | – | inactive |
| CCOC(=O)COc1ccc2c(c1)CC(NCC(O)c1cccc(Cl)c1)CC2 (configuration not stated) | inactive | 27.5 µM (active) | – | – | inactive | inactive | inactive | – | inactive | inactive | inactive | inactive | – | inactive | inactive | inactive | inactive |
| C1CSCCS1 | inactive | inactive | inactive | inactive | inactive | inactive | inactive | inactive | – | inactive | inactive | inactive | inactive | inactive | – | – | – |
